TROY signal inh: blocks TROY-dependent signaling in reporter cells; Q293 LMP1-TROYcd NF-kB luciferase reporter, 4 h; AID 1347056; inhibition, % at 10 µM; 360,000 tested, 0.98% active;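 active = compounds whose plate-normalised and pattern-corrected inhibition of the luciferase reporter signal at the single screening dose is 50% or more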
PAX8 inh HTS: PAX8 transcriptional activity inhibition; RMG-I TPO-luciferase reporter, SteadyGlo, 24 h; inhibition, % at 12.6 µM; 360,000 tested, 1.2% active;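 active = mean replicate inhibition at least 60% with every replicate also reaching 60%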;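 note: luciferase light reporting Pax8 driven TPO promoter activity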
TWEAK-Fn14 inh: TWEAK-Fn14 signaling inhibition; 360,000 tested, 2% active; inhibition, % at 10 µM; AID 1159606; TWEAK-stimulated Fn14 reporter cells, luciferase luminescence, 8 h; in the data active = inhibition above about 50%
EWS-Fli block: EWS/Fli transcriptional activity inhibition; A673 NR0B1-luciferase reporter, viability-normalised; AID 651661; inhibition, % at 12.6 µM; 350,000 tested, 0.67% active;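 active = mean inhibition of at least 50% after viability correction, with every replicate also passing that limit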;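 note: firefly luciferase signal divided by Alamar Blue viability fluorescence both relative to DMSO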
LGR2 inh: Drosophila LGR2 receptor signaling inhibition; HEK293 LGR2, CRE-luciferase, bursicon-stimulated, 4 h; inhibition, % at 9.99 µM; 380,000 tested, 0.35% active;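 active = drop in luminescence signal, shown as inhibition above about 50% in the replicate tests, limit read from the data, passing the limit was not always enough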;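 note: agonist challenge used bursicon conditioned medium at about half maximal strength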
Each line names hits and unclear results; the compound was inactive in the other large screens; ! = a repeat was not active. Most compounds without a hit are left out; they make up all but 2.8% or so of the library.

O=C(NC[C@H]1[C@H](c2ccccc2)[C@H](CO)N1CC1CCCC1)c1cccnc1	none (no result: TROY signal inh, TWEAK-Fn14 inh)
O=C(NCCCCc1ccccc1)c1cccc(NC(=O)C2CCC2)c1	TWEAK-Fn14 inh 101
COc1ccc(NC(=O)Nc2ccc3c(c2)C(=O)N([C@H](C)CO)C[C@@H](C)[C@@H](CN(C)C(=O)Cc2ccccc2)OCCCC[C@H](C)O3)cc1	PAX8 inh HTS 98.9 (no result: TROY signal inh, TWEAK-Fn14 inh)
OC(CN1CCOCC1)Cn1c2ccccc2c2ccccc21 (configuration not stated)	none
CC1(C)CC(N2CCC(=O)N(C3CC(C)(C)NC(C)(C)C3)C2)CC(C)(C)N1	TWEAK-Fn14 inh 80.0 (no result: TROY signal inh, PAX8 inh HTS, EWS-Fli block, LGR2 inh)
CCOC(=O)/C=C/C(=O)Nc1ccc(Oc2ccccc2)cc1	TWEAK-Fn14 inh 71, LGR2 inh 102
COC(=O)C[C@@H]1CC[C@@H]2[C@@H](COc3ccc(NC(=O)c4ccc(F)c(F)c4)cc3C(=O)N2C)O1	none (no result: TROY signal inh, TWEAK-Fn14 inh)
Cn1nnnc1Sc1ncnc2scc(-c3ccccc3Br)c12	PAX8 inh HTS 83
O=C1C(=Cc2ccc(F)cc2)CCc2ccccc21	TWEAK-Fn14 inh 70
CCCNC(=O)N1CC2(CCN(CC3CCCC3)CC2)c2c(n(C)c3cc(OC)ccc23)[C@@H]1CO	none (no result: TROY signal inh, TWEAK-Fn14 inh)
O=C(Nc1ccccc1N1CCOCC1)C1=NN(c2ccccc2)C(=O)CC1	none
O=C(NC1CC1)C1=C[C@@H](c2ccc(Br)cc2)C[C@@H](OCCCCO)O1	TROY signal inh 51 (no result: LGR2 inh)
O=c1cc2oc3cc(O)c(O)cc3c(-c3ccccc3O)c-2cc1O	none (no result: PAX8 inh HTS, EWS-Fli block, LGR2 inh)
Cc1ccc(-n2c(=O)c3ccc(C(=O)NCc4ccco4)cc3n(Cc3ccccc3C#N)c2=O)cc1	PAX8 inh HTS 76
COc1cccc(NC(=O)Nc2nnc(CC(=O)Nc3ccccc3)s2)c1	TWEAK-Fn14 inh 51
C[C@@H]1CN([C@@H](C)CO)C(=O)c2cc(NC(=O)c3ccccc3)ccc2O[C@@H](C)CCCCO[C@@H]1CN(C)Cc1ccc(C(F)(F)F)cc1	PAX8 inh HTS 77!
O=C(Nc1ccc(S(=O)(=O)N2CCOCC2)cc1)c1ccc([N+](=O)[O-])cc1Cl	none
CO[C@H]1CN(C)C(=O)c2ccc(NC(=O)C3CCCC3)cc2OC[C@H](C)N(CC2CC2)C[C@@H]1C	none (no result: TROY signal inh, TWEAK-Fn14 inh)
O=C1C(=Cc2cccc(Cl)c2)CCc2ccccc21	none
CC(C)(C)OC(=O)N1CCC(C(=O)Nc2ccc(C(=O)NCCc3ccccc3)cc2)CC1	TWEAK-Fn14 inh 54
O=C(NCCCN1CCOCC1)/C(=C/c1ccc(-c2cccc([N+](=O)[O-])c2)o1)NC(=O)c1ccccc1	none
CN1C(=O)c2cc(NC(=O)c3cc(F)cc(F)c3)ccc2OC[C@H]2O[C@@H](CC(=O)O)CC[C@@H]21	none (no result: TROY signal inh, TWEAK-Fn14 inh)
Cc1ccc(S(=O)(=O)N[C@@H]2CC[C@H](CC(=O)NC3CCCCC3)O[C@H]2CO)cc1	none (no result: TROY signal inh, TWEAK-Fn14 inh)
CC(C)Cc1nc(N2CCN(C(=O)c3ccco3)CC2)c(C#N)c2c1CCCC2	TROY signal inh 53.0 (no result: EWS-Fli block)
CO[C@H]1CN(C)C(=O)c2cc(NS(=O)(=O)Cc3ccccc3)ccc2OC[C@H](C)NC[C@H]1C	none (no result: TROY signal inh, TWEAK-Fn14 inh)
Nc1nc(Cl)nc2c1ncn2[C@@H]1O[C@H](CO)[C@@H](O)[C@H]1O	PAX8 inh HTS 69.9
CN(C)C(=O)C[C@H]1CC[C@H]2[C@@H](COc3ccc(NC(=O)c4ccc(F)cc4)cc3C(=O)N2C)O1	none (no result: TROY signal inh, TWEAK-Fn14 inh)
CCOC(=O)c1ccc(Oc2nc(SC)nc(N(C)C)n2)cc1	TWEAK-Fn14 inh 73.5 (no result: TROY signal inh, PAX8 inh HTS, EWS-Fli block, LGR2 inh)
COc1ccc(/C=C2\SC(=N)N(c3nccs3)C2=O)cc1OC	none
C[C@@H]1CN([C@H](C)CO)C(=O)c2cc(NC(=O)Cn3cnnn3)ccc2O[C@H]1CN(C)C	none (no result: TROY signal inh, TWEAK-Fn14 inh)
COc1ccc(NC(=O)N(C)C[C@H]2Oc3cc(C#CCN(C)C)ccc3S(=O)(=O)N([C@@H](C)CO)C[C@H]2C)cc1	none (no result: TROY signal inh, PAX8 inh HTS, TWEAK-Fn14 inh)
COc1ccccc1NC(=O)N[C@H]1CC[C@@H](CC(=O)N[C@H](C)c2ccccc2)O[C@@H]1CO	none (no result: TROY signal inh, TWEAK-Fn14 inh)
CCOc1ncccc1C(=O)NNC(=O)c1cccc(S(=O)(=O)N2CCOCC2)c1	TWEAK-Fn14 inh 97.4
Cc1ccc(S(=O)(=O)NCCn2nc(C)cc2C)cc1	TWEAK-Fn14 inh 91
